The results in this text go back to PubChem BioAssay (NCI).

Molecules are shown by their SMILES. This is part of a sample that, as a whole, favours compounds with a hit. Of some 83,000 tested, about 20% had one in any assay.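 Compound tested at a single concentration for 48 hours in 96-well plates; a percent growth value below 10 was scored as active.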 A number with no mark means an inactive call. Activity calls are given as the source filed them.

Among the test systems are SK-MEL-2 melanoma; SN12C renal; TK-10 renal; ACHN renal; CAKI-1 renal; A498 renal; CCRF-CEM leukemia; MOLT-4 leukemia; UO-31 renal; EKVX NSCLC.
Common to all, as to assay: NCI-60 one-dose screen, 48 h (100 = growth as untreated, 0 = no growth, -100 = all killed)
Common to all, as to conditions: 10 µM unless noted

Consider `COc1cc(-c2nn(-c3cccc(NC(=O)Nc4cccc(C(F)(F)F)c4)c3)cc2-c2ccncc2)ccc1Cl`, for which the growth was -71.2% (active) in the assay with SK-MEL-2 melanoma; 7.22% (active) in the assay with SN12C renal; 2.65% (active) in the assay with TK-10 renal; 6.54% (active) in the assay on ACHN renal; 11.5% in the assay with CAKI-1 renal; -5.17% (active) in the assay with A498 renal. For the same molecule, the growth is -9.68% (active) in the assay with CCRF-CEM leukemia and -26.3% (active) in the assay on MOLT-4 leukemia.

`CCOC(=O)c1ccc2c(c1)nc(-c1ccc(OCc3ccccc3)c(OC)c1)n2-c1cc(C(C)(C)C)[nH]n1`: the growth in the assay on SK-MEL-2 melanoma was 92.9%; with SN12C renal, 85.8%; in the assay on UO-31 renal, 67.5%; in the assay with TK-10 renal, 90.5%; in the assay with ACHN renal it was 72.1%; in the assay with CAKI-1 renal, 76.5%. Besides, the growth in the assay with A498 renal was 72.3%; with MOLT-4 leukemia it was 43.4%.

`CCOC(=O)c1ccc2c(c1)c1c(C)c3cccnc3c(C)c1n2C`: the growth is 96% in the assay on SK-MEL-2 melanoma; 33.8% in the assay on SN12C renal; 32% in the assay on UO-31 renal; 87.8% in the assay on TK-10 renal; 29.8% in the assay with ACHN renal; 47.9% with CCRF-CEM leukemia. Besides, the growth with MOLT-4 leukemia was 21.4%.

Regarding `COc1cc(-c2nn(-c3cccc(NC(=O)Nc4ccc(Cl)c(C(F)(F)F)c4)c3)cc2-c2ccncc2)ccc1Cl`, the growth was -57.8% (active) with SK-MEL-2 melanoma; 12.6% in the assay with SN12C renal; 11% in the assay with UO-31 renal; 12.6% with TK-10 renal; 9.33% (active) with ACHN renal; 14.7% in the assay on CAKI-1 renal. In addition, the growth in the assay on CCRF-CEM leukemia is -8.04% (active); with MOLT-4 leukemia, -2.38% (active).

Regarding `CSc1nc2c(c(=O)[nH]1)C(c1ccc(C)cc1)C=C(C(=O)O)N2` (centres undefined), the growth was 120% in the assay on SK-MEL-2 melanoma; 120% in the assay on SN12C renal; 88.1% in the assay on UO-31 renal; 118% in the assay with TK-10 renal; 106% in the assay on ACHN renal; 88.6% with CAKI-1 renal. For the same molecule, the growth was 93.1% in the assay with A498 renal and 119% in the assay on MOLT-4 leukemia.

Regarding `Cc1csc(NC(c2ccc(Br)cc2)c2c(C)nc3ccccn23)n1` (centres undefined), the growth is 86.2% in the assay with SK-MEL-2 melanoma; 94.8% with SN12C renal; 55.9% with UO-31 renal; 116% in the assay on TK-10 renal; 97.5% with ACHN renal; 67.3% in the assay with A498 renal. The growth is 89.1% with CCRF-CEM leukemia and 87.1% with MOLT-4 leukemia.

As for `COc1ccc(-c2cnnn2-c2nonc2-n2cccc2)cc1OC`, the growth in the assay with SK-MEL-2 melanoma is 38%; in the assay on SN12C renal, 68.5%; with UO-31 renal, 72.2%; in the assay with TK-10 renal, 69.6%; in the assay with CAKI-1 renal, 42.9%; with A498 renal, 56.3%. Besides, the growth was 54.7% in the assay on CCRF-CEM leukemia and 18.1% in the assay with MOLT-4 leukemia.

For `COc1ccc(/C=C2\CN(Cc3cn(CCNc4ccnc5cc(Cl)ccc45)nn3)C/C(=C\c3ccc(OC)c(OC)c3)C2=O)cc1OC`, the growth in the assay on SK-MEL-2 melanoma is -19.7% (active); with SN12C renal, -0.659% (active); with UO-31 renal, 80.5%; in the assay with TK-10 renal it was 8.71% (active); in the assay with ACHN renal it was 51.4%; with CAKI-1 renal, 97.4%. Also, the results for the growth in the assay with A498 renal, in the assay on CCRF-CEM leukemia and in the assay on MOLT-4 leukemia were 32.5%, 0.689% (active) and -3.65% (active), respectively.

For `CC(=O)Oc1cccc(S(=O)(=O)n2cc(C(=O)C(=O)Nc3ccncc3)c3ccccc32)c1`, the growth is 51.4% in the assay with EKVX NSCLC; 85.1% with SN12C renal; 75.3% with UO-31 renal; 102% in the assay on TK-10 renal; 88% in the assay with ACHN renal; 67.5% in the assay on CAKI-1 renal. For the same molecule, the growth in the assay on A498 renal is 63.3%; in the assay with MOLT-4 leukemia it was 90.9%.

With `COc1cccc(/C=C/C(=O)Nc2cc(OC)c3c(c2)OCO3)c1`, the growth was 92.4% with EKVX NSCLC; 93.8% with SN12C renal; 101% with UO-31 renal; 98.4% in the assay on TK-10 renal; 102% in the assay with ACHN renal; 93.7% with CAKI-1 renal. The growth with A498 renal is 69.5%; in the assay on MOLT-4 leukemia, 89.5%.

In the case of `CCN(CC)CCOC(=O)C(c1ccccc1)(c1ccccc1)C(C)C`, the growth in the assay on EKVX NSCLC is 81.6%; in the assay on SN12C renal, 88.1%; in the assay with UO-31 renal it was 51.7%; in the assay with TK-10 renal, 91.6%; with ACHN renal, 92.8%; with CAKI-1 renal, 66.8%. For the same molecule, the figures for the growth with A498 renal, in the assay with CCRF-CEM leukemia and in the assay on MOLT-4 leukemia were 70.5%, 86.4% and 86.7%, respectively.

On to `C=C1C(=O)O[C@@H]2[C@@H]3O[C@@](C)(CC/C=C(\C)CCC[C@@H]2C)[C@H](O)C[C@@H]13`, for which the growth in the assay with EKVX NSCLC was 76.3%; in the assay with SN12C renal, 47.3%; in the assay with UO-31 renal it was 45%; with TK-10 renal it was 32%; in the assay with ACHN renal, 51.9%; with CAKI-1 renal it was 39%. Moreover, the growth with A498 renal is 66.8%; with MOLT-4 leukemia, 16.8%.

For the molecule `CNC(=S)NNC(=O)C1CC1`, the growth is 105% in the assay on EKVX NSCLC; 109% with SN12C renal; 77.5% in the assay on UO-31 renal; 119% in the assay on TK-10 renal; 106% with ACHN renal; 96% in the assay on CAKI-1 renal. Also, the growth with A498 renal is 109%; with CCRF-CEM leukemia, 97.3%; in the assay with MOLT-4 leukemia, 85.1%.

Regarding `COc1ccc(C(=O)c2cc(OC)c(OC)c(OC)c2OC)cc1O`, the growth is 93.8% in the assay on EKVX NSCLC; 40.5% in the assay with SN12C renal; 56.5% in the assay on UO-31 renal; 95.9% with TK-10 renal; 54.5% with ACHN renal; 55.4% in the assay on CAKI-1 renal. Moreover, the growth in the assay on A498 renal was 67.7%; in the assay with MOLT-4 leukemia it was 44.2%.
